Among the data in PubChem BioAssay (NCI) are growth values, retold here.

Compounds without any hit were thinned out: in the full panel of roughly 83,000, 20% have a hit.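 Growth was measured after 48 h exposure to one concentration of compound in 96-well plates. Values under 10 count as active.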 A number with no mark means an inactive call. Active and inactive are the calls of the source.

The test has as its system IGROV1 ovarian. The experiment in a line: NCI-60 one-dose screen, 48 h (100 = growth as untreated, 0 = no growth, -100 = all killed). Particulars: 10 µM unless noted.
Take `O=[As](O)(O)c1ccccc1[As](=O)(O)O`: the growth is 135%.
The same measure for `Clc1ccc(COC(Cn2ccnc2)c2ccc(Cl)cc2Cl)cc1` (configuration not stated): 35%; for `CN(C)C(=O)Oc1ccccc1`: 108%; for `CC[C@H](C)[C@H](NC(=O)C12C3C4C1C1C2C3C41NC(C)=O)C(=O)N(C)[C@H](C[C@@H](OC(C)=O)c1nc(C(=O)N[C@@H](Cc2ccccc2)C[C@H](C)C(=O)OC)cs1)C(C)C` (some centres not stated): 31.1%.
The result for `COc1ccc(C(=O)c2sc3nc4c(cc3c2N)N2CCC4CC2)cc1OC` reads 104%; that for `CCC(CC)CC1(C)CC2(C)CCOC2OO1` (configuration not stated), 114%.
Turning to `ClCCN(CCCl)c1ccc(/C=N\N=C\c2ccc(N(CCCl)CCCl)cc2)cc1`, the growth is 71.5%.
The result for `CCOC(=O)C(Cc1ccc(N(CCCl)CCCl)cc1)NC(=O)C(CC(C)C)NC(C)=O` (configuration not stated) reads 22.5%; that for `CNCc1cccnc1`, 114%; that for `CCN(CCO)C(Cc1ccccc1)c1ccccc1` (configuration not stated), 97.4%.
The same measure for `C=CCc1cc2c(cc1OCC)OCO2`: 121%; for `N#Cc1c(Br)n(C2OC(CO)C(O)C2O)c2ncnc(N)c12` (configuration not stated): -35.1% (active); for `NC(=S)c1cn(C2OC(CO)C(O)C2O)c2ncnc(N)c12` (configuration not stated): 0.391% (active).
The result for `O=P(N1CC1)(N1CC1)N1CCc2ccccc21` reads 130%.
Regarding `Oc1ccc2c3c1OC1[C@@H](O)CC[C@@]4(O)[C@@H](C2)N(CC2CCC2)CC[C@]314` (some centres not stated), the growth was 103%.
The result for `COC(=O)[C@@]1(O)C[C@H]2O[C@]1(C)n1c3ccccc3c3c4c(c5c6ccccc6n2c5c31)C(=O)NC4` reads -30.4% (active); that for `ClCCN(CCCl)c1ccc(OCc2ccccc2)cc1`, 76.7%; that for `N#CC1(C#N)C(c2ccc(N(CCCl)CCCl)cc2)OC23CCCCC2C1(C#N)C(=N)O3` (configuration not stated), 77%.
The result for `COC(=O)[C@@H](C)C[C@H](Cc1ccccc1)NC(=O)c1nc([C@@H](C[C@H](C(C)C)N(C)C(=O)[C@@H](NC(=O)[C@H]2CC(=O)CCN2C)C(C)C)OC(C)=O)sc1C(C)C` reads 14.4%; that for `Nc1ccc2c(c1)oc1ccccc12`, 110%.
The same measure for `CNC(=O)Oc1ccc(C(C)(C)C)cc1OC(=O)NC`: 104%; for `CC[C@H](C)[C@H](NC(=O)C12C3C4C1C1C2C3C41NC)C(=O)N(C)[C@H](C[C@@H](OC(C)=O)c1nc(C(=O)N[C@@H](Cc2ccccc2)C[C@H](C)C(=O)OC)cs1)C(C)C` (some centres not stated): 36.9%; for `COc1ccc(N(CC(=O)NCCC[Te]c2ccccc2)C(=O)CCSC2=C(C)C(=O)c3ccccc3C2=O)cc1`: -68.3% (active).
As for `NC(=Nc1ccccc1)N[N+](=O)[O-]`, the growth was 121%.
The result for `C[S+]1C=Cc2ccccc2C1c1ccc(Cl)cc1` (configuration not stated) reads -85.2% (active); that for `CC(C)[C@]12O[C@H]1[C@@H]1O[C@]13[C@]1(O[C@H]1C[C@H]1c4c(C(=O)c5ccccc5)oc(OC(=O)c5ccccc5)c4CC[C@@]13C)[C@@H]2O`, -33% (active); that for `CN(C)CC(C(=O)Cc1ccccc1)c1ccccc1` (configuration not stated), 84.8%.
The same measure for `O=C1C=C2C(=CCOC2O)O1` (configuration not stated): 42.9%; for `Clc1ccc(N2COOC3(OOC2)C2CC4CC(C2)CC3C4)cc1`: -52.9% (active); for `Nc1ccc2c(c1)Cc1cc(Br)ccc1-2`: 104%.
The result for `O=c1[nH]c2ccc([N+](=O)[O-])cc2c(=O)o1` reads 105%; that for `CN1CC(CNC(=O)OCc2ccccc2)CC2c3cccc4c3c(cn4C)CC21` (configuration not stated), 52.6%.
Take `NC(=O)c1c(Br)n(C2OC(CO)C(O)C2O)c2ncnc(N)c12` (configuration not stated): the growth is -48.3% (active).
The same measure for `Cc1cc(N(CCCl)CCCl)ccc1/C=N\NC(=O)c1ccncc1`: 87%; for `COC(=O)CCC1=C(C)c2cc3[n-]c(cc4nc(cc5[n-]c(cc1n2)c(CCC(=O)OC)c5C)C=C4C)cc3C.[Cd+2]`: 35.1%; for `CCCC(C)C1(CC)C(=O)NC(=O)N(C)C1=O` (configuration not stated): 96.6%.
In the case of `CC(=O)c1ccc(C(=O)NCC2CCC3(CC2)OOC2(CCCCC2)OO3)cc1`, the growth was 12.2%.
